# Assay results: publication PMC5540273 (PLoS ONE, 2017)
# Key:
# Conditions in all cases: concentration: 1 μM, replicates: in singlicate; n = 1
# [1] = test system: T1, RSK4(Kin.Dom.1-N-terminal)
# T1 construct: gene RPS6KA6
# [2] = test system: T2, RSK4(Kin.Dom.2-C-terminal)
# T2 construct: gene RPS6KA6
# S6K1 = test system: S6K1
# SBK1 = test system: SBK1
# SGK2 = test system: SGK2
# SGK3 = test system: SGK3
# SGK = test system: SGK
# SIK2 = test system: SIK2
# SIK = test system: SIK
# SLK = test system: SLK
# SNARK = test system: T3, SNARK
# T3 construct: gene NUAK2
# SNRK = test system: SNRK
# SRC = test system: SRC
# SRMS = test system: SRMS
# SRPK1 = test system: SRPK1
# SRPK2 = test system: SRPK2
# SRPK3 = test system: SRPK3
# STK16 = test system: STK16
# STK33 = test system: STK33
# STK35 = test system: STK35
# 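Also: KINOMEscan kinase panel screen.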
SMILES,%Inh [1] [%],%Inh [2] [%],%Inh (S6K1) [%],%Inh (SBK1) [%],%Inh (SGK2) [%],%Inh (SGK3) [%],%Inh (SGK) [%],%Inh (SIK2) [%],%Inh (SIK) [%],%Inh (SLK) [%],%Inh (SNARK) [%],%Inh (SNRK) [%],%Inh (SRC) [%],%Inh (SRMS) [%],%Inh (SRPK1) [%],%Inh (SRPK2) [%],%Inh (SRPK3) [%],%Inh (STK16) [%],%Inh (STK33) [%],%Inh (STK35) [%]
Cn1cc(-c2ccc3c(c2)CCN3C(=O)Cc2cc(F)cc(F)c2F)c2c(N)ncnc21 [GSK2634140],0,0,17,16,4,0,0,0,8,60,28,8,10,0,34,0,0,0,0,0
COC(=O)Nc1nc2ccc(Oc3ccc(CC(=O)Nc4cc(C(F)(F)F)ccc4F)cc3)cc2[nH]1 [GW680903],0,9,9,10,4,0,0,0,0,2,0,0,0,0,31,0,0,0,0,0
O=C(O)C(F)(F)F.O=c1[nH]ccc2nc(N[C@@H]3CCNC3)nc(Nc3cc(Cl)cc(Cl)c3)c12 [GSK2188764],96.3,32,94.3,91.5,96.4,99.5,99.9,54,1,98.9,98.8,6,0,3,84,14,77,95,98.1,46
Cc1ccc(Nc2ccnc(Nc3ccc(C)c(F)c3)n2)cc1O.Cl [GW582868],0,0,0,6,0,0,1,100,0,41,0,0,86,0,34,7,17,11,0,99.5
NCCC(NC(=O)c1cc(Br)c(-c2ccnc3[nH]ccc23)s1)c1ccccc1.O=C(O)C(F)(F)F.O=C(O)C(F)(F)F (centres unmarked) [GSK1307810],53,4,48,66,67,64,78,0,0,16,90.2,0,0,0,81,36,83,63,90,20
COc1cccc(CC(=O)N2CCc3cc(-c4cn(C)c5ncnc(N)c45)ccc32)c1 [GSK2608899],0,29,13,20,2,2,0,0,17,65,35,0,18,4,14,0,20,9,2,0
O=C1NC(=O)C(c2ccccc2Cl)=C1Nc1cccc(Cl)c1 [SB-342409],0,9,7,8,0,5,0,0,5,96.5,0,11,0,0,21,0,23,13,0,6
CC(C)c1nc(-c2cccc(NS(=O)(=O)c3c(F)cccc3F)c2)c(-c2ccnc(Nc3ccc(N4CCOCC4)nc3)n2)s1.Cl [GSK1723980],0,19,29,20,0,15,34,90.8,99.4,73,0,0,100,99.7,48,0,0,30,62,30
COc1cccc2c(-c3ccncc3)c(-c3ccc(F)cc3)nn12 [GW468513],23,86,3,0,0,9,0,0,0,23,9,0,1,0,0,0,2,5,1,0
Cc1cccc(Nc2nc(NCCN)ncc2C(N)=O)c1 [GSK1292139],21,23,14,72,0,8,9,52,19,32,73,0,40,0,56,18,0,30,73,34
CCNC(=O)/C=C/c1n[nH]c2cc(Sc3ccccc3C(=O)NC)ccc12,17,24,18,0,0,46,0,55,44,23,42,5,7,7,63,0,37,10,0,48
N#CC1(c2cccc(C(=O)Nc3cccc(Oc4ccc5nc(NC(=O)C6CC6)sc5n4)c3)c2)CC1,11,10,0,0,0,0,0,0,31,39,0,0,97.6,15,0,0,0,0,16,0
c1ccc(Oc2ccc(Nc3ccnc4cc(-c5ccc(CN6CCCCC6)o5)ccc34)cc2)nc1 [GW567143],0,1,6,25,6,0,0,70,97.4,36,9,0,37,94.2,0,0,20,0,99.9,59
Cc1ccccc1CC(=O)N1CCc2cc(-c3cn(C)c4ncnc(N)c34)ccc21 [GSK2603346],28,10,19,23,2,0,0,0,0,48,34,0,15,0,18,0,0,2,3,2
Cc1nn2c(=O)cc(N3CCO[C@H](C)C3)nc2n1Cc1cccc(Cl)c1Cl [GSK2373693],0,0,4,89,1,0,0,0,0,4,0,0,19,0,40,0,0,59,0,1
Cc1ccc(NC(=O)c2ccc(Cl)c(Cl)c2)cc1-c1ccc(C(=O)Nc2ccncc2)cc1 [GSK1398460],0,23,0,15,0,14,0,9,8,29,9,0,23,0,34,0,14,14,0,0
